Only some compounds are listed: those with a hit (about 7.4% of all), similar ones and a draw of the others.
Rab9 prom act: qHTS Assay for Rab9 Promoter Activators | AID 485297, 2010 | Potency, µM (doses to about 9.22 µM), without a hit: top-dose activation, negative = inhibition, usual class: activators | 2.8% of 320,000 active | Huh7 Rab9 promoter-luciferase reporter, luminescence, 24 h; also: % of control where 0% means no effect; nearly all actives have a fitted effect of over 60% in size
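Using Huh7 cells stably transfected with Rab9 promoter–luciferase, compounds were incubated 24 h at 37 °C, 5% CO2; luciferase luminescence was read 10 min after reagent addition.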
ELG1 genotox: qHTS screen for small molecules that induce genotoxicity in human embryonic kidney (HEK293T) cells expressing luciferase-tagged ELG1; HEK293T ELG1-luciferase reporter, luminescence, 16 h; Potency, µM (series often up to 46 µM), without a hit: top-dose activity change, positive = activation, actives largely listed as activators; 1.3% of 330,000 active; AID 504466, 2011; also: % of control where 0% means no effect; nearly all actives have a fitted effect of over 60% in size
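DMSO vehicle served as control against compound-treated ELG1-luciferase HEK293T cells; exposure lasted 16 hr at 37 °C and 5% CO2, followed by ONE-Glo luminescence detection after 30 min.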
FLuc counter: qHTS profiling assay for firefly luciferase inhibitor/activator using purifed enzyme and Km concentrations of substrates (counterscreen for miR-21 project); Luciferin 4-monooxygenase (Photinus pyralis), P08659; purified FLuc, Km substrates, luminescence inhibition; Potency, µM (titrated, usually from 57.5 µM), for inactives: at the top dose activity change, negative = inhibition, hits mostly inhibitors; 6.9% of 360,000 active; AID 588342, 2011;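 also: plate controls were vehicle for no effect and reference inhibitor for full effect; nearly all actives have a fitted effect of over 55% in size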
Target sequence (P08659 whole entry, looked up): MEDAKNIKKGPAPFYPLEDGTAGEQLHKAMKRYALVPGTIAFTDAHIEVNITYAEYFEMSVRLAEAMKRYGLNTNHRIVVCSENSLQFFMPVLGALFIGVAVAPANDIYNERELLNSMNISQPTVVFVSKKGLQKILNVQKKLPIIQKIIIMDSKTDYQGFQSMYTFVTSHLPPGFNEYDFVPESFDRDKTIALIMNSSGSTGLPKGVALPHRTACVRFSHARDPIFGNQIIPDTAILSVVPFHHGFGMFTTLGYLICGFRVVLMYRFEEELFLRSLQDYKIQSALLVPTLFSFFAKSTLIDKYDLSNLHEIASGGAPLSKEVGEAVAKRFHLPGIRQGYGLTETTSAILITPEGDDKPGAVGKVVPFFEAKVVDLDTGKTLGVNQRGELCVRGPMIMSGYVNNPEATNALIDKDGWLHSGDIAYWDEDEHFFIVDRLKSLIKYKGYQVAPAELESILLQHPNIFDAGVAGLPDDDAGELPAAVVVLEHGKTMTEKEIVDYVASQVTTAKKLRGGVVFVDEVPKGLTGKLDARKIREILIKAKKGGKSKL
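Purified P. pyralis luciferase, 10 nM final, with Km-level 10 uM D-luciferin and 10 uM ATP in 50 mM Tris acetate pH 7.5, 10 mM Mg acetate, 0.01% Tween-20, 0.05% BSA; 6-point qHTS titration about 60 µM downward; luminescence read.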
SMN2 splice enh: qHTS Assay for Enhancers of SMN2 Splice Variant Expression; HEK293 SMN2-luciferase splicing reporter, luminescence, 30-36 h; Potency, µM (top dose mostly 46.1 µM), for the others: at the top dose activity change, positive = activation, most hits filed as activators; 2.8% of 210,000 active; also: % of control where 0% means no effect; nearly all actives have a fitted effect of over 55% in size
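qHTS luciferase splicing reporter: luminescence rises when SMN2 exon 7 is included in transfected HEK293 cells. Compound exposure lasted 30-36 h at 37C, with 4.5 mM final sodium butyrate as control, followed by a ONE-Glo read.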
NPC1 prom act: qHTS Assay for NPC1 Promoter Activators; 2.4% of 320,000 active; Huh7 NPC1 promoter luciferase reporter, 24 h; Potency, µM (doses to about 9.22 µM), without a hit: top-dose activation, most hits filed as activators; also: % of control where 0% means no effect; nearly all actives have a fitted effect of over 60% in size
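Luciferase expression driven by the NPC1 promoter was measured in stably transfected Huh7 cells after a 24 h compound incubation, using a luciferase reagent and a luminescence read.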
Active calls of the source: *; ? = inconclusive; / = no result given; [ ] = another dose, or the depositor's remark. Calls follow the shape of the dose curve; as a rule, active = well fitted curve in the direction sought with a large enough effect; inconclusive = small, poorly fitted or top-dose-only effect, or another doubt; inactive = no such curve, though single readings can be large; an effect the other way counts as inactive or inconclusive. Potency is read from the fitted curve at half-maximal effect.

SMILES | Rab9 prom act | ELG1 genotox | FLuc counter | SMN2 splice enh | NPC1 prom act
CC(NC(=O)C(C)N1c2cccc3cccc(c23)S1(=O)=O)c1ccccc1 (stereo unspecified) | 1% | -14% | 0% | / | -3%
COC(=O)CC1=NN(c2nc3ccccc3s2)C(=O)/C1=C/N(C)C | 17% | -6% | ? | 2% | 15%
C/C(=N\NC(=O)c1ccc2c(c1)OCO2)c1cccnc1 | 3.5µM* | ? | ? | / | ?
O=C(Nc1ccccc1Cl)c1ccc2nccnc2c1 | 2.5µM* | 2% | 11µM* | / | 3.2µM*
Cc1ccc(C(=O)c2ccccc2C(=O)OCC(=O)Nc2ccc(SC(F)F)cc2)cc1 | -1% | -9% | -19% | -33% | 0%
CC(C)(C)c1ccc(-c2noc(C(=O)NN)n2)cc1 | 18% | 1% | ? | / | 23%
CSc1ccccc1NC(=O)Nc1ccc(F)c(Cl)c1 | 15% | 2% | 12µM* | 6% | 16%
COc1ccc(OC)c(CCNC(=O)c2cnn(-c3ccccc3)c2C2CCN(C(=O)OC(C)(C)C)CC2)c1 | / | / | -2% | / | /
COc1ccc(/C=N/NC(=O)c2ccncc2)c(OC)c1 | 3% | -2% | ? | / | -1%
CC1CCc2c(nc3ncnn3c2NCCc2ccccc2F)C1 (stereo unspecified) | 0% | -7% | ? | / | -4%
CCN(CC)C(=O)c1sc2nc(-c3ccc(OC)cc3)cn2c1C | ? | ? | 7.6µM* | ? | 1.8µM*
O=C(O)c1ccccc1-c1ccc(/C=C2\SC(=O)N(c3ccccc3)C2=O)o1 | 2µM* | ? | 13µM* | / | 2.5µM*
Cc1c(N=Nc2c(-c3ccc([N+](=O)[O-])cc3)[nH]n(C(N)=S)c2=O)cccc1[N+](=O)[O-] | -34% | -15% | ? | -62% | -33%
O=C(COC(=O)c1ccccc1[N+](=O)[O-])c1ccc2c(c1)OCO2 | 0.32µM* | ? | 0.019µM* | / | 0.32µM*
NC(N)=N/N=C/c1ccccc1OC(F)F | 2% | -2% | 1% | -8% | 0%
COc1cc(NC(=O)CSc2nc3nc(C)c(Cc4ccc(C)cc4)c(C)n3n2)cc(OC)c1 | / | / | 3% | / | /
Cc1cccc(-n2ccnc2SCC(=O)Nc2nccs2)c1 | 3.5µM* | 15% | ? | / | ?
Cc1ccccc1OCC(=O)Nc1ccc(S(=O)(=O)Nc2ncccn2)cc1 | / | / | -19% | 14% | /
COc1ccc(-c2cc(C(=O)NCc3ccco3)c3ccccc3n2)cc1 | 11% | 0% | 6.7µM* | / | 0%
Cc1cc(=O)oc(C)c1C(=O)Nc1ccc(N(C)C)cc1 | -2% | 1% | 4% | / | -3%
COc1cc(/C=N/N=C2/C(=O)Nc3ccccc32)cc(OC)c1O | -1% | 2% | 17µM* | 20% | -1%
C=CCn1c(SCC(=O)Nc2ccc(-c3nc4ccc(C)cc4s3)cc2)nnc1-c1ccccc1 | 0.5µM* | ? | 2.4µM* | 0.79µM* | ?
COc1ccccc1C/C(N)=N/OC(=O)/C=C/c1ccccc1 | 15% | 2% | ? | 6% | -1%
Cc1cc(C(=O)N/N=C/c2cccc([N+](=O)[O-])c2)c(C)n1-c1ccccc1 | ? | ? | 0.95µM* | 10µM* | ?
N#C/C(=C\c1ccc(N2CCOCC2)o1)C(=O)NCC1CCCO1 (stereo unspecified) | -28% | 1% | 0% | / | -36%
SMILES | Rab9 prom act | ELG1 genotox | FLuc counter | SMN2 splice enh | NPC1 prom act
O=C(c1cc2c(ccc3ccccc32)o1)N1CCCCC1 | 0.89µM* | ? | 2.1µM* | / | 1.3µM*
COc1ccc(-n2nc(C(=O)NCC(=O)N3CC(C)CC(C)C3)c3ccccc3c2=O)cc1 (stereo unspecified) | 2% | -22% | 19µM* | / | -1%
Cc1ccc(-c2cn3c(n2)SCC3)cc1 | 2µM* | -7% | ? | 11µM* | 2.2µM*
O=C(Nc1cc2c(cc1C(=O)O)OCCCO2)c1ccc(F)cc1F | 24% | ? | 21µM* | / | -42%
CCOc1ccc2nc(/N=C/c3nc(-c4ccc(Br)cc4)oc3O)sc2c1 | 17% | 2% | -7% | 17% | 9%
CCCSc1nnc(NC(=O)Nc2ccccc2)s1 | ? | 3% | ? | 26% | ?
Cc1sc2ncnc(N/N=C/c3cccc(O)c3)c2c1C | -4% | ? | 11µM* | ? | 2%
O=C(CSc1nnc(NC(=O)c2ccco2)s1)Nc1ccc(F)cc1F | 17% | 2% | ? | / | 1%
Cc1nc2nc(-c3cccnc3)[nH]n2c(=O)c1C | -2% | 14% | ? | -12% | 2%
COc1cccc(C(=O)CSc2nnc(-c3cc(OC)cc(OC)c3)o2)c1 | -5% | 1% | 1% | 1% | -5%
CCCn1c(=O)c2ccccc2n2c(SCC(=O)c3cc(C)n(CC4CCCO4)c3C)nnc12 (stereo unspecified) | 3% | 2% | -6% | -11% | -2%
COc1cccc(C(=O)Nc2ccc(-c3nnc(-c4ccco4)o3)cc2)c1 | 28% | 16% | 0% | -25% | -4%
Cc1ccc2oc(-c3ccc(NC(=O)CC(C)C)cc3)nc2c1 | ? | 2.3µM* | 0.76µM* | ? | 0.28µM*
O=C(Nc1cccc(C(F)(F)F)c1)c1ccc(F)c(S(=O)(=O)N2CCc3ccccc3C2)c1 | / | / | 1% | / | /
Cc1ccccc1C(=O)Nc1ccc(O)cc1C(=O)O | -2% | -1% | ? | 4% | 0%
Cc1ccc(-c2cc(C(=O)Nc3cc(C(=O)O)ccc3C)c3ccccc3n2)cc1 | -1% | 3% | 11µM* | / | -1%
COc1cc(/C=N/Nc2ccccn2)ccc1OCC(C)C | ? | 15% | 2.7µM* | ? | ?
Cc1cc(NC2CCCC2)n2nc(C)c(-c3ccccc3)c2n1 | ? | ? | 19µM* | / | 29%
COc1ccc(CN(C)C(=O)c2ccc(OCC(=O)N3CCOCC3)c(OC)c2)cc1 | 18% | 6% | ? | / | -7%
CSc1ccccc1NC(=O)Nc1cccc(Cl)c1C | 1% | 19% | -2% | -46% | -2%
CC(C)(C)OC(=O)N/N=C/c1ccc(Br)cc1 | 1.6µM* | ? | 12µM* | 11µM* | ?
COc1cc(NC(=O)c2cc(CC(C)C)on2)c(OC)cc1Cl | -3% | ? | 0% | -14% | 12%
O=C(NC1CCCCC1)N(C1=NCCCCC1)c1ccc(Br)cc1 | 15% | 11% | -17% | 29% | 11%
COC(=O)CCn1c(C)cc(C(=O)COc2ccccc2C(N)=O)c1C | -13% | -16% | ? | -32% | -20%
COc1ccccc1N1CCN(C(=O)c2cc3c(s2)-c2ccccc2OC3)CC1 | -2% | -1% | 3% | -5% | 0%
COc1cc(O)cc2occ(-c3ccc(O)cc3)c(=O)c12 | 2% | 17% | ? | / | 12%
O=C(NCCN1CCOCC1)c1cc(-c2ccc(Cl)cc2Cl)on1 | 5% | 23% | 11µM* | / | 27%

Screens as filed in PubChem BioAssay.
